Test results published in paper PMC7862700, “An all-to-all approach to the identification of sequence-specific readers for epigenetic DNA modifications on cytosine”.

Key:
Assay in all cases: DAPPL (digital affinity profiling via proximity ligation, sequencing); 10 mM Tris-HCl pH 7.5, 50 mM NaCl, 1 mM DTT, 4% glycerol, room temperature, 30 min; GST-TFs on glutathione beads, 16-mer random dsDNA library, 0.1% formaldehyde crosslink after washing; high values mean tight binding
FLI1 = target: T1, FLI1 (Homo sapiens, UniProt Q01543 1-452); details: protein: recombinant; tags: N-terminal GST; dsDNA, one strand shown
T1 sequence: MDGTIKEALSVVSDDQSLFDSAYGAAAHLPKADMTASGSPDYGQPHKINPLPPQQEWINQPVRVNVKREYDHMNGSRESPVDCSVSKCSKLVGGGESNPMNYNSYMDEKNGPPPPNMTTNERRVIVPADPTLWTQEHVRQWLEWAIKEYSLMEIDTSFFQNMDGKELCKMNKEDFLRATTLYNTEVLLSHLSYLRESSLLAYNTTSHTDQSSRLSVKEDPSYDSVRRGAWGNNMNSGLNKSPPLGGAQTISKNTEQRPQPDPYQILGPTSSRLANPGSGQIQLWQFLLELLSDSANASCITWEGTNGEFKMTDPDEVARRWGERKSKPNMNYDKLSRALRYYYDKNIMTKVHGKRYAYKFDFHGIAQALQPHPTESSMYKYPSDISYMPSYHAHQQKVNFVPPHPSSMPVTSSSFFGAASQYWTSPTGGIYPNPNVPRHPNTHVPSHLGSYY
Outline: (§1)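 Each value of binding signal is a hexamer's read frequency for a factor divided by the same hexamer's frequency in the tag-only sample. Barcoded, bead-captured GST fusions of human transcription factors made in yeast were pooled with that sample and incubated with 200 nmole of a random double-stranded 16-mer DNA library in Tris/NaCl/DTT/glycerol buffer at room temperature for 30 min. Washing, 0.1% formaldehyde crosslinking, proximity ligation, PCR and Illumina NextSeq500 sequencing followed.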

ELK1 = target: T2, ELK1 (Homo sapiens, UniProt P19419 1-428); details: protein: recombinant; tags: N-terminal GST; dsDNA, one strand shown
T2 sequence: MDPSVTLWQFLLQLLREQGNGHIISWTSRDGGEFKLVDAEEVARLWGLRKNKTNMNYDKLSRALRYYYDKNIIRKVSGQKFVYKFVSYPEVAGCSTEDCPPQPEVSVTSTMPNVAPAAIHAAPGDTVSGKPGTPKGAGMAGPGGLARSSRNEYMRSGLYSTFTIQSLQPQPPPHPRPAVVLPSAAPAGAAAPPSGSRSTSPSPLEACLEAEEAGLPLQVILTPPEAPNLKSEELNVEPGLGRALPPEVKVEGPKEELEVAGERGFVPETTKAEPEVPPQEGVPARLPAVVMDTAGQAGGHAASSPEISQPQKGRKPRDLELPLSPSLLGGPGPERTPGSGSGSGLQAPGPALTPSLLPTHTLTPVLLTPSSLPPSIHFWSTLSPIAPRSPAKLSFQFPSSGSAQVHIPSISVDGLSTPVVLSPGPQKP
Outline: as §1

GABPA = target: T3, GABPA (Homo sapiens, UniProt Q06546 1-454); details: protein: recombinant; tags: N-terminal GST; dsDNA, one strand shown
T3 sequence: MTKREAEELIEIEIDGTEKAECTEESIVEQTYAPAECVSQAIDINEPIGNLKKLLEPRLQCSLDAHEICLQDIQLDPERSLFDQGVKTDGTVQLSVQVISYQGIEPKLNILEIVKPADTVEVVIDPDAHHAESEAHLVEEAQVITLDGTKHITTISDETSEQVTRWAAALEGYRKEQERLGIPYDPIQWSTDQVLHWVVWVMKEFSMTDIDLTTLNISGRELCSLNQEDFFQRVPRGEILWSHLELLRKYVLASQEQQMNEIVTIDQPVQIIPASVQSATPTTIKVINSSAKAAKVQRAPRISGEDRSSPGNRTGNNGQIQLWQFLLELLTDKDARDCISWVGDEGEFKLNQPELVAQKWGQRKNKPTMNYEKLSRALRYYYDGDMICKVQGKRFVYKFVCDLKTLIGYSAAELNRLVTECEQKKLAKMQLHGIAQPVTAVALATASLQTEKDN
Outline: as §1

ERG = target: T4, ERG (Homo sapiens, UniProt P11308 1-479); details: protein: recombinant; tags: N-terminal GST; dsDNA, one strand shown
T4 sequence: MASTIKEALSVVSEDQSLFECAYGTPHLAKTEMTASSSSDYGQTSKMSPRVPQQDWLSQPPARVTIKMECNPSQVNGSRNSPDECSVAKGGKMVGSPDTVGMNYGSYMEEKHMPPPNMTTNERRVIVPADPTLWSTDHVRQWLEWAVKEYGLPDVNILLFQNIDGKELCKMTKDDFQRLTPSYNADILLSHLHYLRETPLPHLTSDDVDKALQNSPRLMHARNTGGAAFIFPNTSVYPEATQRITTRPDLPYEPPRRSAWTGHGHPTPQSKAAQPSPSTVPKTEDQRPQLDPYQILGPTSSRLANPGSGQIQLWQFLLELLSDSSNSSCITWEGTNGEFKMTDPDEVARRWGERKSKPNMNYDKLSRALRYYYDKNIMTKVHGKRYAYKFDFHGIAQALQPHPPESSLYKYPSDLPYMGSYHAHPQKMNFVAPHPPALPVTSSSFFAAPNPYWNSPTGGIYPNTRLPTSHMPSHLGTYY
Outline: as §1

ELF1 = ELF1 (Homo sapiens, UniProt P32519 1-619); details: protein: recombinant; tags: N-terminal GST; dsDNA, one strand shown
Outline: as §1

EHF = target: T5, EHF (Homo sapiens, UniProt Q9NZC4 1-300); details: protein: recombinant; tags: N-terminal GST; dsDNA, one strand shown
T5 sequence: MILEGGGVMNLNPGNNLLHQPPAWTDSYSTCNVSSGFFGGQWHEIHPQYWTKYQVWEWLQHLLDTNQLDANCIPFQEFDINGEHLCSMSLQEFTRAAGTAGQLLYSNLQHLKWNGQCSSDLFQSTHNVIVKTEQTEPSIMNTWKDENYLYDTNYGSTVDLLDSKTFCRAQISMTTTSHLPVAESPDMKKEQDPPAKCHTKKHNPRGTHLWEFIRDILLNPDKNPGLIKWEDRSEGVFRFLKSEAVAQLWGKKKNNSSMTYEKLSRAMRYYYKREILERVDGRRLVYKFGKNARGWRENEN
Outline: as §1

SPI1 = SPI1 (Homo sapiens, UniProt P17947 1-270); details: protein: recombinant; tags: N-terminal GST; dsDNA, one strand shown
Outline: as §1

SPIB = SPIB (Homo sapiens, UniProt Q01892 1-262); details: protein: recombinant; tags: N-terminal GST; dsDNA, one strand shown
Outline: as §1

ELK3 = target: T6, ELK3 (Homo sapiens, UniProt P41970 1-407); details: protein: recombinant; tags: N-terminal GST; dsDNA, one strand shown
T6 sequence: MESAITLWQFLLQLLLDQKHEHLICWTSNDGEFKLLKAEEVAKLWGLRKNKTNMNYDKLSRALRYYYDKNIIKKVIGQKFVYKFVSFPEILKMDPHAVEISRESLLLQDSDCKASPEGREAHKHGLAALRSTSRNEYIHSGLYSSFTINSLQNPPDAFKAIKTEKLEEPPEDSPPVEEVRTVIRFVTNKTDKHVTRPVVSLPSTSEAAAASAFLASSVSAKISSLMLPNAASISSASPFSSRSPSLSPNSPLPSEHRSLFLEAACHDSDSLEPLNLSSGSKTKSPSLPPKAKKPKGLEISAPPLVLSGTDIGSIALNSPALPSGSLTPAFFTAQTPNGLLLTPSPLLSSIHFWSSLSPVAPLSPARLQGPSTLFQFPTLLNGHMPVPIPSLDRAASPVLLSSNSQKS
Outline: as §1

FEV = target: T7, FEV (Homo sapiens, UniProt Q99581 1-238); details: protein: recombinant; tags: N-terminal GST; dsDNA, one strand shown
T7 sequence: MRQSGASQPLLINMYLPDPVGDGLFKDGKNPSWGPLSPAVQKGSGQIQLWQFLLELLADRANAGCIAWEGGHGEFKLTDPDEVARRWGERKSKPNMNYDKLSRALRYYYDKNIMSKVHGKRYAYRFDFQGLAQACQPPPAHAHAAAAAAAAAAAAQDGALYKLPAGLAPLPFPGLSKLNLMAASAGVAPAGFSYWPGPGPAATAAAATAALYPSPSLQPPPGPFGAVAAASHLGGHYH
Outline: as §1

ETV5 = ETV5 (Homo sapiens, UniProt P41161 1-510); details: protein: recombinant; tags: N-terminal GST; dsDNA, one strand shown
Outline: as §1

HSF1 = HSF1 (Homo sapiens, UniProt Q00613 1-529); details: protein: recombinant; tags: N-terminal GST; chain copies: 3; dsDNA, one strand shown
Outline: as §1

SPIC = target: T8, SPIC (Homo sapiens, UniProt Q8N5J4 1-248); details: protein: recombinant; tags: N-terminal GST; dsDNA, one strand shown
T8 sequence: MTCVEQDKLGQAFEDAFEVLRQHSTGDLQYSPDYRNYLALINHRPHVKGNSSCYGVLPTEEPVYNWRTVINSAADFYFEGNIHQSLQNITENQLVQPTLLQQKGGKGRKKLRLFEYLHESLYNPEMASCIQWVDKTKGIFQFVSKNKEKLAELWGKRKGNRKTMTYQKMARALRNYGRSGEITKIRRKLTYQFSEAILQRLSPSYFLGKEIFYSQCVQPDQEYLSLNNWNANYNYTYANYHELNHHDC
Outline: as §1

ELF4 = ELF4 (Homo sapiens, UniProt Q99607 1-663); details: protein: recombinant; tags: N-terminal GST; dsDNA, one strand shown
Outline: as §1

ELK4 = target: T9, ELK4 (Homo sapiens, UniProt P28324-2 1-405); details: protein: recombinant; tags: N-terminal GST; dsDNA, one strand shown
T9 sequence: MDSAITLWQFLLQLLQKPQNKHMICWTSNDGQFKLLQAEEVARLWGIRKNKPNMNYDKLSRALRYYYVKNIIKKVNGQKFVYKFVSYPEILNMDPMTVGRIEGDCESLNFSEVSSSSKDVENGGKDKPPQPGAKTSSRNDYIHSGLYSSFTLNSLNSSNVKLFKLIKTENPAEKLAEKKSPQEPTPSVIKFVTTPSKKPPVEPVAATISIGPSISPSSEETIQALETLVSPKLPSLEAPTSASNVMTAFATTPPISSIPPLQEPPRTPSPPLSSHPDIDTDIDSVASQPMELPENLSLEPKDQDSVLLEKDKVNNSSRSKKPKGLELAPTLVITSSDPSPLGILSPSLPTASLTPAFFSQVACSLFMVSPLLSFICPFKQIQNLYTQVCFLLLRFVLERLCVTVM
Outline: as §1

ETV2 = target: T10, ETV2 (Homo sapiens, UniProt O00321 1-342); details: protein: recombinant; tags: N-terminal GST; dsDNA, one strand shown
T10 sequence: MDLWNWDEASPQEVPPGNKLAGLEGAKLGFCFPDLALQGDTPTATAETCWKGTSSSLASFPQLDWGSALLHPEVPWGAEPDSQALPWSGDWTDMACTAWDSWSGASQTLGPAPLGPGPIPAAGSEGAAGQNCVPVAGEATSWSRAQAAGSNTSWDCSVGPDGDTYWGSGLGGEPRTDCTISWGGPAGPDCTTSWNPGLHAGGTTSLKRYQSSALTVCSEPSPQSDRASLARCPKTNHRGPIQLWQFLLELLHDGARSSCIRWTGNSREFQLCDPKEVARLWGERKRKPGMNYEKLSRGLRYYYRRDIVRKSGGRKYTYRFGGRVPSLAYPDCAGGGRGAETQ
Outline: as §1

ELF3 = target: T11, ELF3 (Homo sapiens, UniProt P78545 1-371); details: protein: recombinant; tags: N-terminal GST; dsDNA, one strand shown
T11 sequence: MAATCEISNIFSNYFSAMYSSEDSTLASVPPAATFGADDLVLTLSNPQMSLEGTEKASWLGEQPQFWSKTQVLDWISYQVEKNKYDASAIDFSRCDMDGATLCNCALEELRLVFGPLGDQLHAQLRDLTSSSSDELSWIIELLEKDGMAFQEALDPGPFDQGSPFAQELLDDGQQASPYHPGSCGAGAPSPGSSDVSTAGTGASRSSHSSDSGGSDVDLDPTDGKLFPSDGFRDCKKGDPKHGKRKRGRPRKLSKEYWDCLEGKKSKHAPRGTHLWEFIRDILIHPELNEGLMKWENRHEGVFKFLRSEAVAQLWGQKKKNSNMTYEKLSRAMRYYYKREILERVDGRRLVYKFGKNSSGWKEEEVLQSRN
Outline: as §1

CRX = CRX (Homo sapiens, UniProt O43186 1-299); details: protein: recombinant; tags: N-terminal GST; dsDNA, one strand shown
Outline: as §1

ETV1 = ETV1 (Homo sapiens, UniProt P50549 1-477); details: protein: recombinant; tags: N-terminal GST; dsDNA, one strand shown
Outline: as §1

ETV1, sequence (P50549 whole entry): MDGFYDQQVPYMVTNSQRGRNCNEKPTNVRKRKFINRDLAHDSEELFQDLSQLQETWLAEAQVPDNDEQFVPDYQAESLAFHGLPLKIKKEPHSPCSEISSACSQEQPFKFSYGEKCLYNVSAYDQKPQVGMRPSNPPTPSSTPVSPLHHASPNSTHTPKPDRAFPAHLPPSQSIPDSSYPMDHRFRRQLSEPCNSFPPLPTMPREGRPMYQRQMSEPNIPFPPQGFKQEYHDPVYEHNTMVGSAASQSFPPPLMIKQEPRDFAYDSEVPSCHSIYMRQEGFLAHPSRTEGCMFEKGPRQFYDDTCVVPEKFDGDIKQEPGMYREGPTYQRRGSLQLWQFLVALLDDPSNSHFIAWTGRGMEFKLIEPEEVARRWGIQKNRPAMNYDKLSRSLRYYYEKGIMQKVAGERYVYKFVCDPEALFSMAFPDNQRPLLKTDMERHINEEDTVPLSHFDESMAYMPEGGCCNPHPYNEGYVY
ELF1, sequence (P32519 whole entry): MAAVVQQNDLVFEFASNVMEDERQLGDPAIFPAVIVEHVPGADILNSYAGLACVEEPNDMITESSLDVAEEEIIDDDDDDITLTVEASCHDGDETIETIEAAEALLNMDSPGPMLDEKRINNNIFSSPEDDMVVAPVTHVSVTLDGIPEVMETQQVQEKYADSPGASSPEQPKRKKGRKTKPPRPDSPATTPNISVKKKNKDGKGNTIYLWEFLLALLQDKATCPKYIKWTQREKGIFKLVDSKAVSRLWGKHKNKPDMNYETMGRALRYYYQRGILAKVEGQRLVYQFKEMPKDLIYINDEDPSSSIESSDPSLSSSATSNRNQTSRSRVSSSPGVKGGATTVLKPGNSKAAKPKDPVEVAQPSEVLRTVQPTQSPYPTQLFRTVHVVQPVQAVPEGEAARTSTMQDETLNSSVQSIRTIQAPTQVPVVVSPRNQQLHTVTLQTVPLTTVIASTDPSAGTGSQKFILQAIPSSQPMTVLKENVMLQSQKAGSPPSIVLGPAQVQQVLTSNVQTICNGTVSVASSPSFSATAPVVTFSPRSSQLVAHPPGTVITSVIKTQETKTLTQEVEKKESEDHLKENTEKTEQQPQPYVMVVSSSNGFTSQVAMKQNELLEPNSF
ETV5, sequence (P41161 whole entry): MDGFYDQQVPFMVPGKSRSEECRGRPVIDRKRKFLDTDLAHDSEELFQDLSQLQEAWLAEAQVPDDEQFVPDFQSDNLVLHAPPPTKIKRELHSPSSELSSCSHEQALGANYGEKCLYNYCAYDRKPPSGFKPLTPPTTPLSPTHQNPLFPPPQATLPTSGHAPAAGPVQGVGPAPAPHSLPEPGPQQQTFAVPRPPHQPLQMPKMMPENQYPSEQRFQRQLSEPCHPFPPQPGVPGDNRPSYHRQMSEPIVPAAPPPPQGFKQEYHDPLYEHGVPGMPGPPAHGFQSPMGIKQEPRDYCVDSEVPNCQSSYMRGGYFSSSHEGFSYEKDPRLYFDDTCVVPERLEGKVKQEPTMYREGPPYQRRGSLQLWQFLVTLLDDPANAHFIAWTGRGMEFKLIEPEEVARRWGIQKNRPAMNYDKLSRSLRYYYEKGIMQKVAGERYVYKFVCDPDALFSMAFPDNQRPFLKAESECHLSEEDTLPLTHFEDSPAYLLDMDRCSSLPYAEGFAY
SPIB, sequence (Q01892 whole entry): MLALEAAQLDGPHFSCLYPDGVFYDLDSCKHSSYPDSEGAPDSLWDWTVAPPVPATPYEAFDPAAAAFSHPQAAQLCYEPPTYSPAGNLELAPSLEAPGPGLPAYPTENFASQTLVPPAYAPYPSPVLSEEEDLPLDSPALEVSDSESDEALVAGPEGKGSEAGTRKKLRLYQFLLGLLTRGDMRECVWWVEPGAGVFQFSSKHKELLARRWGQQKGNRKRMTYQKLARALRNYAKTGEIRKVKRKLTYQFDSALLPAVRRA
ELF4, sequence (Q99607 whole entry): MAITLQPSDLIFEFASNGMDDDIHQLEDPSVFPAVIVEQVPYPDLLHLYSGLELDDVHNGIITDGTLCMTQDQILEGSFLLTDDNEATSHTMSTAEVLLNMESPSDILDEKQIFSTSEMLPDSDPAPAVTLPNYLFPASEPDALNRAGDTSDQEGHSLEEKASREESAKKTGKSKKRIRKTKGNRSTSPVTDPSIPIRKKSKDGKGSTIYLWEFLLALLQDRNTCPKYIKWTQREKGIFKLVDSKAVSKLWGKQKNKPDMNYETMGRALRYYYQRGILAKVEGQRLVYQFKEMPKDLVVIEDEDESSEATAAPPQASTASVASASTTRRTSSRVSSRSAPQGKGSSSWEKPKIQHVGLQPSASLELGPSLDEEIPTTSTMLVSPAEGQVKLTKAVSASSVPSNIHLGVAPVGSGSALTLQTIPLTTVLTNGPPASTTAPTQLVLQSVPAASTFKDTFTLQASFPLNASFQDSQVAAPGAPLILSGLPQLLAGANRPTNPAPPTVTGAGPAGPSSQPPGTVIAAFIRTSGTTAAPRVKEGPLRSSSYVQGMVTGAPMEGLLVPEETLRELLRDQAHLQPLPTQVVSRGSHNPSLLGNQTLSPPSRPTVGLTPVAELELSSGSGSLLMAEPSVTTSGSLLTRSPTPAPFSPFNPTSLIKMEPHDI
HSF1, sequence (Q00613 whole entry): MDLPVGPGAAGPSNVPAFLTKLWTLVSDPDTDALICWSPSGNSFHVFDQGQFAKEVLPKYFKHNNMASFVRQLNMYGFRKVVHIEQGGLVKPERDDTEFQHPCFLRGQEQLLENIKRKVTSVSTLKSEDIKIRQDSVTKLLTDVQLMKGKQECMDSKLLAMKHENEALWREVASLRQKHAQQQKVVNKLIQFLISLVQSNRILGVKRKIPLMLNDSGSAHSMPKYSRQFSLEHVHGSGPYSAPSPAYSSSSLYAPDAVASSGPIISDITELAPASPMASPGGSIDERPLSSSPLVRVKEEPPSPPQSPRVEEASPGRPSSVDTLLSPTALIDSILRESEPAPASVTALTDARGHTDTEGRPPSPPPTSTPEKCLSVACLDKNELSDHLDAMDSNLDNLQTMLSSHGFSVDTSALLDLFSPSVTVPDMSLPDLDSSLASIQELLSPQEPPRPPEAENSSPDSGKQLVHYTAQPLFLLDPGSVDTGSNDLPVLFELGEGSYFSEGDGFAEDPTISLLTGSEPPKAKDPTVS
CRX, sequence (O43186 whole entry): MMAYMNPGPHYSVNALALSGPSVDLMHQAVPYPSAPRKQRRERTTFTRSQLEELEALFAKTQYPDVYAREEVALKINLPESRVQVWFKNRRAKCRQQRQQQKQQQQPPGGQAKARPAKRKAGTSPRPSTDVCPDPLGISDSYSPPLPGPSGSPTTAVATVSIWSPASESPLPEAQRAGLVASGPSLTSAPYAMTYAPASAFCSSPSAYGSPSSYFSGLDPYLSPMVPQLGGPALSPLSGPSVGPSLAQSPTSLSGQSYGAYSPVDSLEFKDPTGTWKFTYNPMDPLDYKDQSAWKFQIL

TCTATT
binding signal (FLI1): 1.33 fold enrichment (6-mer frequency, TF over GST control)
binding signal (ELK1): 1.3 fold enrichment (6-mer frequency, TF over GST control)
binding signal (GABPA): 1.18 fold enrichment (6-mer frequency, TF over GST control)
binding signal (ERG): 1.25 fold enrichment (6-mer frequency, TF over GST control)
binding signal (ELF1): 1.29 fold enrichment (6-mer frequency, TF over GST control)
binding signal (EHF): 1.28 fold enrichment (6-mer frequency, TF over GST control)
binding signal (SPI1): 1.28 fold enrichment (6-mer frequency, TF over GST control)
binding signal (SPIB): 1.28 fold enrichment (6-mer frequency, TF over GST control)
binding signal (ELK3): 1.18 fold enrichment (6-mer frequency, TF over GST control)
binding signal (FEV): 1.22 fold enrichment (6-mer frequency, TF over GST control)
binding signal (ETV5): 1.3 fold enrichment (6-mer frequency, TF over GST control)
binding signal (HSF1): 1.43 fold enrichment (6-mer frequency, TF over GST control)
binding signal (SPIC): 1.57 fold enrichment (6-mer frequency, TF over GST control)
binding signal (ELF4): 1.27 fold enrichment (6-mer frequency, TF over GST control)
binding signal (ELK4): 1.25 fold enrichment (6-mer frequency, TF over GST control)
binding signal (ETV2): 1.16 fold enrichment (6-mer frequency, TF over GST control)
binding signal (ELF3): 1.35 fold enrichment (6-mer frequency, TF over GST control)
binding signal (CRX): 1.37 fold enrichment (6-mer frequency, TF over GST control)
binding signal (ETV1): 1.25 fold enrichment (6-mer frequency, TF over GST control)
